SMILES strings stand for the structures. The campaign covered roughly 300,000 compounds. About 3,700 (1.2%) were called active. Where a call stands in place of a potency, no number is given. Roughly 20% stayed inconclusive and do not appear here. Calls come from the whole dose curve; tested in HEK293 cells. The full list was thinned out, with actives kept by preference.
Potency is the fitted concentration of half-maximal effect.

A short description of the experiment: qHTS for Inhibitors of binding or entry into cells for Lassa Virus. Note: nearly all actives have a fitted effect of over 50% in size. The following applies: Lassa virus pseudotype entry inhibition, cell reporter; series mostly up to 37.9 µM.
On to `O=C(Nc1ccccc1F)c1ccc2c(c1)OCO2`, for which the Potency result is “inactive”.

In the case of `O=C(Nc1ccccc1)c1ccc2c(c1)OCCCO2`, the Potency was 3.16 µM (active). The same measure for `COc1ccc(Cl)cc1NC(=O)NCC1CCN(Cc2ccccc2F)CC1`: “inactive”. With `CC(=O)Nc1ccc(C(=O)/C=C/c2ccc[nH]2)cc1` the entry was “inactive”; with `CCOc1nc(-c2ccc(OC)cc2)ccc1-c1noc(-c2cc(OC)c(OC)c(OC)c2)n1`, “inactive”. Turning to `COc1ccc(OCC(=O)NNC(=O)C2CCC2)cc1`, the Potency result was “inactive”. The same measure for `Cn1c(=O)[nH]c2c(c(C(=O)O)nn2C)c1=O`: “inactive”; for `CC(=O)c1ccc(OC(NC(=O)Cc2ccccc2)C(Cl)(Cl)Cl)cc1` (stereo unspecified): “inactive”; for `O=C(Nc1ccccc1F)c1cc(S(=O)(=O)N2CCCCC2)cs1`: 20.6 µM (active). As for `CCC1(C)Cc2c(sc3nc4n(c(=O)c23)CCCS4)CO1` (stereo unspecified), the Potency entry is “inactive”. With `Cc1ccc(CNC(=O)c2c(-c3ccccc3)noc2C)cc1` the entry was “inactive”; with `Cc1ccc(/C=N/NC(=O)COc2ccccc2-c2ccccc2)cc1`, 1.64 µM (active); with `O=C(CN(Cc1ccccc1)C(=O)CCC(=O)Nc1ccccn1)NCCc1ccccc1`, “inactive”. With `O=C(NCc1ccc(F)cc1)c1ccc2nc(N3CCCCC3)sc2c1` the entry was “inactive”; with `COc1cccc(C(=O)Nc2ccc(NC(=O)c3ccco3)cn2)c1`, “inactive”. The same measure for `CSCCC1NC(=O)N(CC(=O)Nc2cccc(S(=O)(=O)N3CCCCCC3)c2)C1=O` (stereo unspecified): “inactive”. With `O=C(NCCc1ccccc1)c1c[nH]c2ccc(F)cc2c1=O`, the Potency entry is “inactive”.

As to `NC(=O)C1CCN(C(=O)c2cccc(NC(=O)c3nsc4ccccc34)c2)CC1`, the Potency result was “inactive”. With `CCc1ccc2nc(N(CCCN(C)C)C(=O)c3ccc4c(c3)OCCO4)sc2c1` the entry was “inactive”; with `c1ccc2c(c1)C(=NC1CCCCC1)NC2=NC1CCCCC1`, 13 µM (active). With `COc1ccc(C2=NOC3(CC(=O)N(c4ccc(C)cc4)C3=O)C2)cc1` (stereo unspecified) the entry was “inactive”; with `Cn1cccc1C(=O)OCC(=O)c1ccc(Br)s1`, “inactive”. With `CC(=O)NC1(c2ccc(F)cc2)CCN(C(=O)c2c(F)cccc2F)CC1` the entry was “inactive”; with `O=C(Cc1ccc([N+](=O)[O-])cc1)NCCc1ccc2c(c1)OCO2`, “inactive”.

Regarding `O=C(/C=C/c1cccc([N+](=O)[O-])c1)OCC(=O)N1CCOCC1`, the Potency result was “inactive”. The same measure for `CCN(CC)S(=O)(=O)c1ccc2c(c1)c(=O)c(C(=O)N1CCN(c3cccc(Cl)c3)CC1)cn2C`: “inactive”; for `Cc1c(NC(=S)NCc2ccc(F)cc2)cccc1[N+](=O)[O-]`: “inactive”; for `CCOC(=O)CC1C(=O)NCCN1c1nc2c(C)cccn2c(=O)c1/C=C1\SC(=S)N(C(C)CC)C1=O` (stereo unspecified): 6.31 µM (active). With `Cc1c(C)c2c(OCC(=O)NCCCO)cc3c(c2oc1=O)CCC(C)(C)O3` the entry was “inactive”.

Regarding `COCCNc1cc(-c2ccccc2)nc2cc(-c3cccc(F)c3)nn12`, the Potency result was “inactive”.

Take `Cc1nn(-c2ccccc2)c(C)c1C(=O)OCC(=O)NC(=O)NC1CCCCC1`: the Potency result is “inactive”. Take `CCOC(=O)C(C)Sc1nc2ccccc2c(=O)n1CC1CCCCC1` (stereo unspecified): the Potency entry is “inactive”. With `Cc1[nH]n(C)c(=O)c1N=Nc1ccc(S(C)(=O)=O)cc1` the entry was “inactive”; with `CSc1ccccc1N1CCN(CCCCCC(=O)NC2CCCc3ccccc32)CC1` (stereo unspecified), 11.6 µM (active). The same measure for `CCc1cccc(NC(=O)CCC(=O)O)c1`: “inactive”; for `O=C(Nc1ccccc1C(=O)O)c1cc(S(=O)(=O)N2CCCCC2)cs1`: “inactive”.

Take `CCOC(=O)N1CCN(C(=O)COc2ccc(Br)cc2)CC1`: the Potency result is “inactive”. The same measure for `COc1ccc(NC(=O)/C(C#N)=C\c2cc(OC)c(OCc3ccc(C(=O)O)cc3)cc2Br)cc1`: “inactive”.

Consider `Cc1cc(C)c(C)c(S(=O)(=O)Nc2cccnc2)c1C`, for which the Potency entry was “inactive”. With `Cn1cc([N+](=O)[O-])c(C(=O)Nc2cnn(Cc3ccc(F)cc3)c2)n1` the entry was “inactive”; with `O=C(Nc1nc2ccccc2s1)c1ccc2c(c1)OCO2`, 2.51 µM (active). With `CC(=O)Nc1cccc(NC(=O)c2c(-c3ccccc3)noc2C)c1` the entry was “inactive”. With `CCOc1cc(N2CCOCC2)c(OCC)cc1NC(=O)COc1cccc(Cl)c1` the entry was “inactive”; with `COc1ccc(CCNS(=O)(=O)c2cc(-c3cc(C)no3)ccc2C)cc1OC`, “inactive”.

With `Cc1cc(C)c2nc3nc(C)cc(C)c3c(N)c2c1`, the Potency was 12.6 µM (active). The same measure for `O=C(CCC1CCCCC1)Nc1cc(C(F)(F)F)ccc1N1CCOCC1`: “inactive”; for `C/C(CC(=O)Nc1cccc(F)c1)=N\NC(=O)C(=O)NC1CCCCC1`: “inactive”. Take `Cc1cc(C)c2nc(NC(=O)c3ccc4c(c3)OCO4)sc2c1`: the Potency result is “inactive”. As to `Cc1cccc(NC(=O)c2cccc(S(=O)(=O)N3CCCC3)c2)n1`, the Potency entry is “inactive”. For the compound `CN(C)CCCN(C(=O)c1ccc(S(=O)(=O)N2CCCCCC2)cc1)c1nc2cc3c(cc2s1)OCCO3`, the Potency is 14.1 µM (active).

Turning to `Cc1cccc(C(=O)NNC(=O)CSc2nnc(C(C)C)n2C)c1`, the Potency result was “inactive”. As to `OC(COc1ccccc1)Cn1cc(Br)cn1` (stereo unspecified), the Potency result was “inactive”. With `COc1ccccc1CNS(=O)(=O)c1cc(C(=O)NCc2ccccn2)c(Cl)cc1Cl` the entry was “inactive”; with `CCc1cccc(CC)c1NC(=S)NCc1ccc2[nH]c(C)cc2c1`, 18.4 µM (active).

Consider `COc1cc(C(=S)N2CCOCC2)cc(OC)c1OC(=O)c1ccc([N+](=O)[O-])cc1[N+](=O)[O-]`, for which the Potency entry is “inactive”. With `CC(CCc1ccccc1)NC(=O)COC(=O)c1ccc(F)cc1` (stereo unspecified) the entry was “inactive”; with `Cc1nc(C)c(C(=O)N(c2ccc(C)c(C)c2)C(C(=O)NCc2ccco2)c2ccccc2)s1` (stereo unspecified), 4.61 µM (active). For the compound `CCOc1ccc(/C=N\NC(=O)c2c(C)nc3cc(C)ccn23)cc1`, the Potency result was “inactive”. The same measure for `CCN(C(=O)CSc1cccc[n+]1[O-])c1ccccc1`: “inactive”; for `CC1CCCN(CC(=O)Nc2cc(Cl)ccc2Oc2ccccc2)C1` (stereo unspecified): “inactive”. The same measure for `O=C(Nc1cccc([N+](=O)[O-])c1)c1ccc2c(c1)OCO2`: “inactive”; for `CN(C)CCNC(=O)c1[nH]nc2c1CCc1ccccc1-2`: “inactive”; for `CCN(CC)S(=O)(=O)c1ccc(N(C)Cc2ccc(C(F)(F)F)cc2)nc1`: 4.47 µM (active).

Turning to `CN(C)c1nc(NN)nc(Nc2ccc(F)cc2)n1`, the Potency result is “inactive”. The same measure for `Cc1ccc(NC(=O)N2CCC(c3nc4c(nnn4Cc4c(F)cccc4Cl)c(=O)[nH]3)CC2)cc1`: “inactive”; for `CC(C(=O)NC1CCCC1)N1CCN(S(=O)(=O)c2ccccc2Cl)CC1` (stereo unspecified): “inactive”.

In the case of `O=c1[nH]c(CN2CCOCC2)nc2cc(Cl)ccc12`, the Potency result is “inactive”.

Consider `COc1cccc(CC(=NO)c2cccc(OC)c2)c1`, for which the Potency result was “inactive”. The same measure for `O=C1c2ccccc2C(=O)C1C(=O)C1CC1`: “inactive”.

On to `COc1ccccc1-c1c(C)nn2c(C)c(C(C)=O)cnc12`, for which the Potency entry was “inactive”. The same measure for `C=CCN1C(=O)N(Cc2ccccc2)c2ccccc2S1(=O)=O`: “inactive”; for `CCOC(=O)C1CCN(C(=O)COc2cccc3ccccc23)CC1`: “inactive”; for `CCOc1ccc(C(=O)NCC(=O)N2CCCCCCC2)cc1OCC`: “inactive”. The same measure for `CCNC(=O)CCc1nc(-c2ccc(C(C)(C)C)cc2)no1`: 11.2 µM (active); for `Cc1ccc(-n2ncc3c2CC(C)(C)CC3NC(=O)Cc2c(C)noc2C)cc1` (stereo unspecified): “inactive”. With `COC(=O)c1ccc(CSc2ccccc2C)o1` the entry was “inactive”. With `Cn1c(C(=O)NCCN2CCc3ccccc3C2)cc2c(=O)[nH]c3ccccc3c21`, the Potency is 0.92 µM (active). The same measure for `O=C(Cn1cnc2ccccc2c1=O)NNC(=O)c1ccccc1F`: “inactive”. In the case of `NC(=O)c1nsc(C(=O)N(CCCN2CCOCC2)C(C(=O)NC2CCCCC2)c2ccc(Cl)cc2)c1N` (stereo unspecified), the Potency entry is “inactive”.

Take `CCc1ccc(NC(=O)CN2CCC(C(=O)c3ccc(OC)cc3)CC2)cc1`: the Potency entry is “inactive”. With `CC(CC(=O)N1CCN(c2ccccc2)CC1)S(=O)(=O)c1ccc2c(c1)NC(=O)CS2` (stereo unspecified) the entry was “inactive”; with `CN(c1ccccc1)S(=O)(=O)c1cccc(NC(=O)Cc2c(F)cccc2Cl)c1`, 11.2 µM (active); with `CCOC(=O)c1c(NC(=O)c2ccc(S(=O)(=O)N(CC)CC)cc2)sc2c1CCCCC2`, “inactive”. The same measure for `Cc1ccc(S(=O)(=O)N2CCC(C(=O)NCCC3=CCCCC3)CC2)cc1C`: “inactive”; for `COC(=O)c1cc(C(=O)NC(C)C2CC3CCC2C3)cc([N+](=O)[O-])c1` (stereo unspecified): “inactive”. The same measure for `O=C(CCNC(=O)c1ccccc1Cl)NN=Cc1ccco1`: “inactive”; for `CCOc1ccccc1-c1nc(CN2CCC(C(=O)N3CCOCC3)CC2)c(C)o1`: “inactive”; for `O=c1oc2ccccc2cc1-c1cn(-c2ccccc2)c(=S)[nH]1`: 0.891 µM (active).

For `Cc1ccc2nc(NC(=O)C3CSC4(C)CCC(=O)N34)sc2c1` (stereo unspecified), the Potency entry was “inactive”. With `COc1ccc(Cc2nnc(N/N=C/c3ccccc3O)[nH]c2=O)cc1OC` the figure was 3.98 µM (active); with `Oc1ccc(Cl)cc1/C=N/c1nc2ccccc2[nH]1`, “inactive”; with `COc1cccc(-c2cc(C(=O)N/N=C/c3ccc(OC)c(COC(C)=O)c3)c3ccccc3n2)c1`, “inactive”. The same measure for `CC1=CC(C)(C)Nc2ccc(OC(=O)CN3C(=O)C4CCCCC4C3=O)cc21` (stereo unspecified): “inactive”. With `CCOc1ccc(-c2nnc(-c3ccco3)o2)cc1` the figure was 5.8 µM (active); with `CCN1CCN(C(=O)c2ccccc2N(C)S(=O)(=O)c2ccc(C)cc2)CC1`, “inactive”.

In the case of `O=C1c2ccccc2C(=O)C1c1ccccc1F`, the Potency result was “inactive”.

Take `CC(C)c1cc(N=O)cc(C(C)C)c1O`: the Potency entry is “inactive”. With `COc1ccc2c(CNCCc3ccccc3C)c(C(=O)O)n(Cc3ccccc3C)c2c1` the entry was “inactive”; with `Cn1cc(/C=C/c2nc3ccccc3c(=O)n2-c2cccc([N+](=O)[O-])c2)c2ccccc21`, “inactive”; with `C=CCN(CC=C)S(=O)(=O)c1ccc(C(=O)Nc2nc3c(s2)CCc2ccccc2-3)cc1`, 3.16 µM (active). Regarding `CCC(C(=O)Nc1cc(OC)ccc1OC)n1c(=O)c(C(F)(F)F)nc2ccccc21` (stereo unspecified), the Potency result was “inactive”.

These data come from PubChem BioAssay AID540256 (National Center for Advancing Translational Sciences (NCATS), 2011).
